Hit rate of the full screen: of about 340,000 compounds, about 55 (0.02%) were called active.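 The calls were made as follows: active = phage lysis inhibition, versus mean bacterial control, above a set limit; inconclusive = no clear call, values can overlap the other calls; inactive = the rest.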 A selection follows. Potency and affinity values are given separately.
Experiment: inhibition of K1F phage lysis, E. coli UTI89, bacterial capsule biogenesis inhibitors, alamar blue (AID 488966);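 also: capsule biogenesis inhibitors block K1F phage lysis so surviving cells raise fluorescence; higher fluorescence means more inhibition of phage lysis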
Conditions: 2 h; inhibition: at 100 µM, hits give high values unless noted; series mostly up to 300 µM; inhibition of phage lysis: at the top concentration

inhibition, inactive:
CC(=O)Nc1ccc(Nc2ccc(S(=O)(=O)C(F)(F)F)cc2[N+](=O)[O-])cc1 -2.27%
CCN(CC)c1ccc(C(=O)Nc2cccc(F)c2)cc1 2.12%
COc1ccccc1NC(=O)CN1C(=O)C(C)Oc2ccccc21 (stereo unspecified) -1.62%
COc1ccc(C(=O)N2CCN(C)C(C)C2)cc1OC1CCN(C(C)=O)CC1 (stereo unspecified) -0.02%
CCOC(=O)c1c(C)n(C)c2cc(-c3ccc(F)cc3)c(O)cc12 7.65%
COc1ccc(N2C(=O)C(CC(=O)Nc3ccccc3)N(Cc3cccs3)C2=O)cc1 (stereo unspecified) -4.46%
O=C(O)CCC(=NNC(=O)c1cccc(S(=O)(=O)N2CCCCC2)c1)c1ccccc1 0.71% [at 50 µM, hits give high values]
COc1ccc(C(C)(C)C)cc1S(=O)(=O)N1CCN(C)CC1 0.43%
C=CCN1C(=O)CN=C1Nc1cc(C)cc(C)c1 -1.02%
CCOC(=O)C1CCN(C(=O)CN(c2ccc3c(c2)OCO3)S(C)(=O)=O)CC1 0.52%
O=C(NN=Cc1ccccc1O)C(O)(c1ccccc1)c1ccccc1 -1.49%
CCn1ncc(C2=NOC(C(=O)Nc3cccc(C(C)=O)c3)C2)c1C (stereo unspecified) 4.79%
COc1ccc2c(c1)C1=C(CC2)C(c2ccc(C)cc2)NC(=S)N1 (stereo unspecified) -0.41%
COc1ccc(NS(=O)(=O)c2cccc(C(=O)NCCCN3CCOCC3)c2)cc1 1% [at 50 µM, hits give high values]
Clc1ccc(-n2nnnc2-c2cnc3ccc(Cl)cc3c2-c2ccccc2)cc1 0.85%
CC(=O)NN=C1CCC(c2ccccc2)CC1 (stereo unspecified) 4.73%
Cc1nn(CC(=O)Nc2ccc(N3CCOCC3)cc2)c(C)c1Br -0.525% [at 50 µM, hits give high values]
COc1cc(C2C(C#N)=C(N)Oc3n[nH]c(-c4ccncc4)c32)cc(OC)c1OC (stereo unspecified) 1.19%
COc1ccc(CCNC(=O)C23CCC(C)(C(=O)O2)C3(C)C)cc1OC (stereo unspecified) 1.58% [at 50 µM, hits give high values]
COC(=O)c1sccc1NC(=O)Nc1cccc(Cl)c1Cl 0.2%
O=c1[nH]c2ccccc2c2ccc(Cl)cc12 -0.77%
COc1ccc(C(CNC(=O)c2cncc(Br)c2)N(C)C)cc1 (stereo unspecified) -0.11%
O=C1CCc2cc(NS(=O)(=O)c3ccc(Cl)cc3)cc3c2N1CC3 -0.37% [at 50 µM, hits give high values]
Cc1ccc(NC(=O)CN(C)C(=O)COc2ncnc3ccc(Br)cc23)cc1 0.5% [at 50 µM, hits give high values]
CS(=O)(=O)N(CC(=O)NN=C1CCCCCC1)c1ccc(Oc2ccccc2)cc1 0.37%
COC(=O)/C=C/C(=O)Nc1ccc(O)c(Cl)c1 -2.78%
Cc1ccn2cc(-c3cccc(S(=O)(=O)N4CCCCC4)c3)nc2c1 -0.04%
CSc1nnc(-c2cccn(Cc3cccc(Cl)c3)c2=O)o1 0.19%
Cc1cc(C)n(CC(=O)NCc2ccccc2)c(=O)c1C#N 0.26%
CCc1cc2cc(C)cc(C)c2nc1SCC(=O)Nc1cc(C)on1 0.23%
CCN1C(=O)N[C@@H](c2cccc(C(F)(F)F)c2)[C@@H](C(=O)OC)[C@H]1C 0.13%
CCOC(=O)C1(Cc2ccc(Cl)cc2)CCN(C(C)Cc2ccc(O)c(OC)c2)CC1 (stereo unspecified) 0.5%
COc1cc(C2NC(=S)NC3=C2CCc2ccccc23)cc(OC)c1OC (stereo unspecified) 0.64% [at 50 µM, hits give high values]
C[C@H](NC(=O)c1nc[nH]c1C(=O)N[C@@H](CCCCNC(=O)OC(C)(C)C)C(=O)OC(C)(C)C)c1ccccc1 2.05%
CCOc1cc(C2NC(=O)c3ccccc3O2)ccc1OC(C)C (stereo unspecified) 2.06%
CCN(CC)c1ccc(NC(=O)c2ccc3c(c2)OCO3)cc1 2.01%
O=C(COC(=O)c1ccccn1)Nc1ncc(C(F)(F)F)cc1Cl 1.67%
Cc1cccc(NC(=O)Nc2ccncc2)c1 3.48%
Cc1ccc(NC(=O)N/C=C/c2ccco2)cc1 -0.09%
COc1cccc(C2C3=C(CC(C)(C)CC3=O)Nc3cc4c(cc32)OCO4)c1 (stereo unspecified) 2.26%
Cc1nc(N2CCN(C(=O)c3ccco3)CC2)c2oc3ccccc3c2n1 1.22%
C/C(=N\NC(=O)C(O)c1ccccc1)c1ccc(Cl)cc1 (stereo unspecified) 0%
Cc1cc(N(C)/N=C/c2ccccc2O)nc(-c2ccccc2O)n1 -1.22%
Cc1cc(C)c2c3c(oc2n1)C(=O)N(c1cccc(Cl)c1)CC(=O)N3 0.63%
COc1ccc(C[C@@H]2CN3C(=NC[C@@H]3Cc3ccc(O)cc3)N2C[C@H](C)NC(=O)CCC2CCCCC2)cc1 0.18%
Cc1cc(OC(=O)c2cccs2)ccc1C(C)C -0.04%
Cc1ccc(N2C(=O)C3C4CCC(O4)C3C2=O)c(OC(F)F)c1 (stereo unspecified) 2% [at 50 µM, hits give high values]
Cc1ccc(CC(NC(=O)c2ccccc2)C(=O)NC(CC(C)C)C(=O)O)cc1 (stereo unspecified) 0.84%
CCCn1nc(-c2nnc(-c3ccc(C)c(C)c3)o2)c2ccccc2c1=O 0.05%
O=C(Cn1cnc(S(=O)(=O)N2CCCC2)c1)Nc1ccccc1 0.25%
CN(C)CCN(C(=O)c1ccc2c(c1)OCCO2)c1nc2ccc(Cl)cc2s1 3.17% [at 50 µM, hits give high values]
O=C(CSc1nnc(CNC(=O)c2ccco2)o1)Nc1nc2ccccc2s1 0.07%
Cc1ccccc1OCC(=O)Nc1ccc(C(=O)Nc2ccccc2C(=O)O)cc1 0.645% [at 50 µM, hits give high values]
NC(N)=N/N=C/c1ccc(OCc2ccc(Cl)cc2)cc1 -12.3%
Cc1ccc(C(C)(C)C)cc1S(=O)(=O)Nc1cccc(C(=O)N2CCN(c3ccccn3)CC2)c1 -1.06% [at 50 µM, hits give high values]
CC1Cc2ccccc2N1C(=O)COC(=O)CSc1ccc(F)cc1 (stereo unspecified) 0.27% [at 50 µM, hits give high values]
Cc1occc1C(=O)NNC(=O)CN1C(=O)NC2(CCCCC2)C1=O 1% [at 50 µM, hits give high values]
Cc1ccccc1NC(=O)CCN1CCN(C)CC1 -0.19%
COc1ccc(NC(=O)CN(C)C(=O)c2ccccc2OCC(=O)Nc2cccc(C(F)(F)F)c2)cc1 1.88% [at 50 µM, hits give high values]
COc1cc(OC)c(OC)cc1CN(C)CC1CCCN(CCc2ccccc2F)C1 (stereo unspecified) 0.88%
COc1cc2cc(C(=O)NCCc3ccccc3)[nH]c2cc1OC -0.295% [at 50 µM, hits give high values]
CC(C)N(Cc1ccccc1)C(=O)CN1C(=O)NC2(CCCC2)C1=O 1.04% [at 50 µM, hits give high values]
Brc1c(OCCOCCn2cncn2)ccc2ccccc12 -1.02%
C/C(=N\NC(=S)NCCc1ccccc1)c1ccc(C#N)cc1 0.17%
C=CCn1c(C)nnc1SCC(=O)c1[nH]c(C)c(C(C)=O)c1C -0.26%
CC1=C(C(=O)OCC(C)C)C23C(=O)c4ccccc4C2(O1)OC(N)=C3C#N (stereo unspecified) 0.06%
N=c1n(CCN2CCCCC2)c2ccccc2n1CC(O)c1ccc(Cl)c(Cl)c1 (stereo unspecified) -4.43%
CCC1(CC)C(=O)NC(=O)NC1=NCCc1c[nH]c2ccccc12 8.91%
O=C(Cc1ccsc1)Nc1ccc2c(c1)OCO2 0.48% [at 50 µM, hits give high values]
CCC(CC)NC(=O)c1cc(OC)c(OC)cc1[N+](=O)[O-] 0.4%
O=C(CCc1ccccc1)N=C1SC2CS(=O)(=O)CC2N1c1ccc(F)cc1 (stereo unspecified) 0.07%
COc1ccc2cc(C(=O)NCCCN3CCCC3=O)[nH]c2c1 0.11%
CCCCCCn1c(N2CCN(c3cccc(Cl)c3)CC2)nc2c1c(=O)[nH]c(=O)n2C -0.58%
CCSc1ccccc1C(=O)Nc1ccc([N+](=O)[O-])cc1OC -0.1%
CCOC(=O)C1CCCN(c2c(NCCCN(C)Cc3ccccc3)c(=O)c2=O)C1 (stereo unspecified) 2.34%
Cc1ccc(C(=O)ONc2ccc(N=NC(=O)c3ccccc3O)cc2)cc1 -1.4%
COc1ccc2c(=O)c(-c3ccc(C)cc3)c(-c3ccccc3)oc2c1 0.1%
COc1ccc(C(=O)Nc2nc3ccc(OC)cc3s2)cc1 0.38%
CCN(CC)c1ccc(C(=C2C=CC(=[N+](CC)CC)C=C2)c2ccc(S(=O)(=O)O)cc2S(=O)(=O)[O-])cc1 -0.79% [at 50 µM, hits give high values]

Inhibition of phage lysis, inactive:
Cc1ccc(Sc2ncccc2C(=O)NCc2cc([N+](=O)[O-])ccc2O)c(C)c1 5.51%
Cc1ccc(Sc2ncccc2C(=O)NCc2cc([N+](=O)[O-])ccc2O)cc1C 7.85%

— PubChem BioAssay AID488966 (Southern Research Specialized Biocontainment Screening …, 2010)
